# Screening results from PubChem BioAssay.
# Compounds with a hit are over-represented: about 3.4% of the library has one in this group of screens.
# GAA850 FXN act: increases GAA850 frataxin promoter reporter activity; activation, % at 6 µM; AID 540364; hit rate 0.56% among 360,000; HEK293 lucGAA850 FXN promoter luciferase reporter, 24 h; percent of 10 µM SAHA response;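 active = activation above the average of all compounds screened plus 3 SD, cutoff fixed separately per campaign, cut at about 7.5% in these data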
# SMARCA2 activ: SMARCA2 function activation, primary screen; activation, % at 9.1 µM; MG213 cells, MMTV-luciferase reporter, dexamethasone, overnight; AID 652017; hit rate 1% among 370,000; in the data active = activation above about 7.8%
# COUP-TFII inh: blocks human COUP-TFII nuclear receptor; inhibition, % at 8.6 µM; hit rate 0.7% among 370,000; HEK293T NGFI-A luciferase reporter, luminescence; P24468; AID 686940;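 active = inhibition above a per-plate cutoff, mean inhibition of test wells between control levels plus 3 SD, cut at about 38% in these data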;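 note: cells cotransfected with COUP-TFII expression vector driving the NGFI-A reporter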
# Target sequence (P24468 whole entry, looked up): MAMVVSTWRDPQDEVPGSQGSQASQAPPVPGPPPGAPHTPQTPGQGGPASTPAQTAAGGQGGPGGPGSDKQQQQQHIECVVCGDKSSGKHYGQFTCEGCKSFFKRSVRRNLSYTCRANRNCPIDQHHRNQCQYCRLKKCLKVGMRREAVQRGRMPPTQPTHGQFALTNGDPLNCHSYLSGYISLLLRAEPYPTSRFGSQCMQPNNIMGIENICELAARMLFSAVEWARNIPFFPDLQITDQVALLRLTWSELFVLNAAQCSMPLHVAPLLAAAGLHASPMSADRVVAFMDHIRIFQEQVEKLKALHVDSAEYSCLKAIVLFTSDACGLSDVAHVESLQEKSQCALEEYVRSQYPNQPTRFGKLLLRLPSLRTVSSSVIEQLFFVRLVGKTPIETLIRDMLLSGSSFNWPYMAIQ
# Gli-Sufu block: antagonists of Gli-Sufu signaling; Sufu-KO-LIGHT fibroblasts, Gli luciferase reporter luminescence; inhibition, % at 5 µM; hit rate 0.74% among 340,000; AID 588413;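 active = inhibition above about 55%, limit read from the data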
# H9c2 protect: myocardial damage modulation in H9c2 cells. H9c2 cardiomyocytes, H2O2 injury protection, ATPLite, 2 h. hit rate 0.63% among 360,000. AID 588492. protection from H2O2 cell death, % at 20 µM;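 active = compounds giving at least 50% protection of heart cells from peroxide-induced death in the single-dose screen, raw or plate-pattern-corrected value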
# GalR3 antag: human GalR3 antagonism | O60755 | HEK293 GalR3-CNG cAMP membrane potential fluorescence; galR3 body fused to GalR1 C-terminus | inhibition, % at 3 µM | hit rate 0.44% among 360,000 | AID 651719;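 active = inhibition above the screen-wide average plus 3 SD, cut at about 13% in these data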;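 note: forskolin and galanin both at EC90 stimulate the cells; cAMP rise reported by CNG channel membrane potential dye signal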
# GAA30 counter: counter-screen for GAA850 frataxin promoter activators: GAA30 promoter activation. shares compounds with GAA850 FXN act. HEK293 lucGAA30 FXN promoter luciferase, 24 h; DMSO = 0%, 5 µM ipriflavone = 100%. activation, % at 6 µM. hit rate 66% among 1,900. AID 588350;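 active = mean activation above the mean of solvent-only control wells plus 3 SD, cut at about 22% in these data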;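 note: counterscreen of GAA850 promoter hits where activity marks nonselective or luminescence artifacts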
# GAA850 confirm: GAA850 FXN promoter activation confirmation | shares compounds with GAA850 FXN act | activation, % at 6 µM | AID 588351 | hit rate 86% among 1,900 | HEK293 lucGAA850 FXN promoter luciferase reporter, 24 h; 100% = activation by SAHA;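 active = mean activation above a set limit taken from the primary screen, cut at about 8% in these data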
# A number is an active result; – = inactive; · = no result given.
SMILES,GAA850 FXN act,SMARCA2 activ,COUP-TFII inh,Gli-Sufu block,H9c2 protect,GalR3 antag,GAA30 counter,GAA850 confirm
COc1ccc(NC(=O)C2CCCN2S(=O)(=O)c2ccc3c(c2)CCC(=O)N3)cc1Cl (stereo not drawn),9.1,–,–,–,–,–,–,12
CCOC(=O)c1c(NC(=O)CSc2nnc(-c3c[nH]c4ccccc34)n2CCOC)sc2c1CCCCC2,17,–,–,–,–,·,–,8.2
COc1ccccc1N(C)S(=O)(=O)c1ccc(Cl)c(C(=O)NNC(=O)c2ccccc2O)c1,–,–,–,–,–,–,·,·
C[C@@H]1ON(C)[C@H]2C[C@H]3c4[nH]c5c(-c6ccccc6F)cccc5c4CCN3C[C@@H]12,·,–,–,·,·,·,·,·
O=C(CN1CCN(Cc2ccccc2F)C1=O)NCc1cccnc1,12.9,–,–,–,–,–,–,–
CCN1C(=O)/C(=C/c2cc(C)n(C)c2C)SC1=Nc1ccc(OC)cc1,9.9,–,–,–,–,–,–,14
CC1CCN(C(=O)c2[nH]cnc2C(=O)NCc2ccc(CNC(=O)OC(C)(C)C)cc2)CC1,–,–,–,–,–,–,·,·
O=C(Cc1cccc2ccccc12)Nc1nc2ccccc2[nH]1,–,–,–,–,–,–,·,·
CN1CCN(C(=O)c2cccc3c(-c4ccc(F)c(F)c4)coc23)CC1,–,·,·,·,–,·,·,·
N#C/C(=C\c1cccs1)C(=O)Nc1nccs1,9.2,–,–,–,–,–,105.7,27.8
N#Cc1c(N)n(C2CCCCC2)c2nc3ccccc3nc12,8.1,–,–,–,–,–,–,18
CCCCCCn1cc(CN2CC(N(C)CCC)CS2(=O)=O)nn1 (stereo not drawn),·,–,–,·,·,–,·,·
COC(=O)[C@]12C[C@H](CC(=O)N3CCOCC3)C(=O)N(CCc3ccc(OC)c(OC)c3)C1=C[C@H](COCc1ccccc1)O[C@@H]2C,·,–,–,·,·,·,·,·
CCOC(=O)c1c(CSc2ccccc2)oc2cc(Br)c(O)c(CN(C)C)c12,8.2,–,–,–,–,–,–,9.7
C=C1CCN([C@@H](C)C(=O)NCc2ccc(OC)cc2)S(=O)(=O)c2ccccc21,–,–,–,–,–,–,·,·
COc1cc(C)c(Br)cc1S(=O)(=O)NCc1ccccc1,–,–,–,–,–,–,·,·
CCOC(=O)c1cnn2c(C)cc(-c3ccc(F)cc3)nc12,8.3,–,–,–,–,–,112,37
CSc1ccc(/C=C(\NC(=O)c2ccco2)C(=O)N2CCCCC2)cc1,–,–,–,–,–,–,·,·
Cc1nc2nc(-c3ccccc3)nn2c(C)c1Cl,–,–,–,–,–,–,·,·
C=C(C)CN(CC)C(=O)CCc1nnc(CCCc2ccccc2)o1,–,–,–,–,–,–,·,·
CCCCc1ccc(NC(=O)c2ccc(NS(C)(=O)=O)cc2)cc1,–,–,–,–,–,–,·,·
CN(C)c1nc(C=C(C#N)C#N)c(Cl)n1-c1ccc(F)cc1,11.1,–,–,–,–,–,–,32.8
C[C@H](CO)N1C[C@H](C)[C@H](CN(C)S(=O)(=O)c2ccccc2)Oc2ccc(NC(=O)NC3CCCCC3)cc2CC1=O,8.5,–,–,–,–,–,–,9.2
CCOc1cccc(C2C(C(=O)c3ccc(C)o3)=C(O)C(=O)N2c2nnc(C)s2)c1 (stereo not drawn),–,–,–,–,–,–,·,·
COC(=O)c1c(-c2cccs2)csc1NC(=O)c1cccnc1,9.8,–,–,–,–,–,69,26
O=C(O)/C=C/C(=O)N1Cc2cc3ccccc3nc2C1,–,–,–,–,–,–,·,·
O=[N+]([O-])c1ccc(Sc2nc3ccccc3o2)c([N+](=O)[O-])c1,16,–,–,–,–,–,–,46
Cc1cccc(-c2cccc3c4c([nH]c23)[C@@H]2C[C@H](N(C)C(=O)Nc3ccccc3C)[C@H]([C@H](C)O)C(=O)N2CC4)c1,·,–,–,·,·,·,·,·
CCC(C)[C@H](NS(=O)(=O)c1ccc(C)cc1)C(=O)N1CCC(C(=O)N2CCC(C(N)=O)CC2)CC1 (stereo partly drawn),18.6,–,–,–,–,–,–,–
